# In PubChem BioAssay (NCI):
# Where “and” joins values, the source holds several entries; their conditions need not be identical. Identical values can stand only once. Compounds without any hit were thinned out: in the full panel of roughly 83,000, 20% have a hit.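 Single-concentration screen, 48 h exposure, 96-well plates. Endpoint: percent growth. Below 10 = active.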 Calls of active or inactive are those of the source.
# Tested on: MDA-MB-468 breast
# Test: NCI-60 one-dose screen, 48 h (100 = growth as untreated, 0 = no growth, -100 = all killed)
# Conditions: 10 µM unless noted
row,SMILES,growth
1,CC1Cc2c(N(C)C)ncnc2N(C)c2ccc(Cl)cc21 (stereo not given),28.7% (inactive)
2,N/C(=N\C(N)=N\c1nc2ccccc2s1)c1ccncc1Cl,90.3% (inactive)
3,O=C(/C(=C/c1ccc([N+](=O)[O-])cc1)SCc1ccc(F)cc1)c1ccc(F)cc1,83.7% (inactive)
4,c1ccc(-c2nc(N3CCNCC3)c3nc(-c4ccccc4)oc3n2)cc1,-37.2% (active)
5,O=C(NNc1nc2cc(F)cc(F)c2n2cccc12)c1ccncn1,-7.49% (active)
6,CCCCCCCCNC(=O)C(C)C,85.4% (inactive)
7,Cc1cc(NC(=O)Nc2cc(Cl)ccc2C)no1,105% (inactive)
8,CC1(C)CC[C@]2(C(=O)O)CC[C@]3(C)C(=CC[C@@H]4[C@@]5(C)Cc6c([nH]c7ccccc67)C(C)(C)[C@@H]5CC[C@]43C)[C@@H]2C1,53.4% (inactive)
9,CCN(CC)c1ccc(/C=C/c2cc(C)c3ccccc3n2)cc1,1.02% (active)
10,C[C@H]1OCC2(CCN(c3cnc(C(=O)Nc4cc(F)cc5cccnc45)cn3)CC2)[C@H]1N,-4.2% (active)
11,O=C(Nc1cccc(Cl)c1)c1cc2ccccc2cc1O,55.4% (inactive) and 17.8% (inactive)
12,COc1ccc(-c2c(-c3ccccc3)noc2N)cc1OC,85.7% (inactive)
13,CCN(CC)CCOc1ccc(C(=C(C)Cc2ccc(OC)cc2)c2ccc(OCCN(CC)CC)cc2)cc1,-25.4% (active)
14,COc1ccc(-c2noc(N)c2-c2cc(OC)c3c(c2)OCO3)cc1,25.6% (inactive)
15,COc1ccc2c(c1)[nH]c(=O)c1c3cc(OC)ccc3cn21,5.66% (active)
